Data on 48 compounds can be found in PubChem BioAssay AID493208 (National Center for Advancing Translational Sciences (NCATS), 2011).

The campaign covered roughly 44,000 compounds. About 340 (0.77%) were called active. Inconclusive results (about 5%) are left out. This is one part of a sample in which actives are shown more often than they occur. The call rests on the fitted dose curve; in most records, active means well fitted inhibition curve with a large enough effect; inconclusive means small, poorly fitted or top-dose-only effect; inactive means flat fitted curve, though single readings scatter.
Potency means the concentration at half of the fitted maximal effect.

This assay in a line: Acumen qHTS Assay for Inhibitors of the mTORC1 Signaling Pathway in MEF (Tsc2-/-, p53-/-) Cells: Sytravon. Further: nearly all actives have a fitted effect of over 50% in size. The conditions noted are these: phospho-rpS6 immunofluorescence/PI, 24 h; series mostly up to 38.3 µM; activity change, negative = inhibition: at the top concentration. An excerpt:
NIH Molecular Libraries Probe Production Centers Network [MLPCN] NIH Chemical Genomics Center [NCGC] MLPCN Grant: NS059428-01 Assay Submitter (PI): Blenis, John; Hoffman, Greg; Harvard University NCGC Assay Overview: The mammalian target of rapamycin (mTOR) is an intracellular serine/threonine kinase Aberrant regulation of mTOR signaling plays a causative role in a number of human diseases, including cancer, benign tumors such as lymphangioleiomyomatosis (LAM) and Tuberous Sclerosis Complex (TSC), and metabolic diseases such as diabetes and obesity. This project aims to identify inhibitors of ribosomal protein S6 (rpS6) phosphorylation. The phosphorylation of rpS6 is a key event downstream of mTOR activation. The assay uses a phospho-specific antibody of phospho-rpS6 to detect inhibitors of mTOR activation. Mutations in the Tsc1 and Tsc2 genes are the underlying genetic lesions responsible for TSC, causing constitutive activation of the mTORC1 pathway and leading to profound effects on cell metabolism. Aberrant metabolism in cancer has recently received significant attention as a target to develop therapeutic agents in the treatment of cancer.1 As Tsc2-/- cells have lost the ability to respond to energy and growth factor deprivation, these cells are unable to properly down regulate cellular biosynthetic processes in response to metabolic stress, and are thus extremely sensitive to glucose deprivation-induced death.2 A central goal of this project is to explore the unique cell survival and metabolic properties of cells with Tsc1 or Tsc2 by screening for compounds that selectively target the Tsc2-/- MEFs by screening both Tsc2-/- and WT MEF cell lines. We hope to better understand these aspects of TSC physiology in order to exploit them for therapeutic benefit.
NCGC Acumen Assay Protocol Summary: For quantitative high throughput analysis of mTORC1 signaling, we developed a cell-based assay for immuno-fluorescence based detection of rpS6 phosphorylation on the Acumen Explorer that will be used a platform for the primary small molecule screen. Mouse embryonic fibroblasts (MEFs) are cultured in 1536-well plates using DMEM + 10% FBS. Twenty-four hrs after plating, test compounds (solubilized in DMSO) are delivered and incubated with the cells for 24 hrs at 37 degree Celsius. Following the incubation, media with compound is aspirated and the cells are fixed in 4% paraformaldehyde (PFA) containing PBS + 0.2% TX-100. Next, PFA is aspirated, cells are washed two times with PBS plus 0.2% TX-100 and the cells are blocked for 1 hr at room temperature (blocking buffer: LiCOR Blocking Buffer plus 0.2% TX-100). […] Cells are washed two times with PBS plus 0.2% TX-100, and stained with 10 uM propidium iodide (PI) for 20-25 minutes for cell number measurement (1:500 dilution of Hoescht staining is also added for IN Cell imaging). The plates are scanned on the Acumen Explorer laser scanning instrument (TTP Labtech) using the 488nm laser for simultaneous excitation of the Alexa-488 and PI. […] The normalized phospho-S6 staining is calculated as the ratio of the integrated Alexa 488 intensity divided by the integrated PI intensity for the single concentration rapamycin control (7.5 nM) and DMSO columns. […] Inhibition of the pathway is defined based on the normalized phospho-S6 intensity in rapamycin treated cells. Active cells are defined as those with a normalized phospho-S6 staining above this threshold, and each treatment is reported as the % positive cells in the well, where thresholds are defined by selecting wells with the highest and lowest signal and differentiating between the % non-active and % active populations. In addition to the pathway specific phospho-S6 endpoint, the number of PI stained cells from the Acumen is recorded as a measure of cell viability. The primary screen was performed with a MEF cell line in a defined genetic background, Tsc2-/-, p53-/- cell line stably transfected with an empty vector control (Tsc2-/- MEF).
(In general: In qHTS, concentration-response curves come from the screen itself.)
Take `COc1ccc(C(=O)Nc2nonc2-c2ccc(OC)c(OC)c2)cc1Cl`: the “activity change, negative = inhibition” value is -29.4% (inactive). As for `COc1ccc(Cl)cc1NC(=O)CSc1nc(-c2cccs2)cc(C(F)(F)F)n1`, the “activity change, negative = inhibition” value was 12.9% (inactive). For `CCc1ccc(CNCc2c(C(=O)O)n(Cc3ccc(F)cc3Cl)c3cc(OC)ccc23)cc1`, the “activity change, negative = inhibition” value is 1.29% (inactive). Consider `CCOC(=O)c1c(C)[nH]c(CCC(=O)NCCCN2CCN(c3cc(C)ccc3C)CC2)c1C`, for which the Potency is 13.1 µM (active). With `Cc1ccc(Cl)cc1NC(=O)CCC(=O)N1CC(C)Sc2ccccc21` (stereo not drawn), the “activity change, negative = inhibition” value was 0% (inactive).

Regarding `COc1ccc(N2CCN(c3cc(C)nc4nncn34)CC2)cc1`, the “activity change, negative = inhibition” value is -1.3% (inactive). Turning to `COc1ccccc1NC(=O)C(=O)c1cc(C)n(-c2ccccc2F)c1C`, the “activity change, negative = inhibition” value is -8.68% (inactive). Consider `Cc1cc(NC(=O)CC(C)C)cc(-c2nc3ncccc3o2)c1O`, for which the “activity change, negative = inhibition” value is 1.54% (inactive).

Take `CCOc1ccc(CNC(=O)c2ccc(CS(=O)c3ccccc3)o2)cc1` (stereo not drawn): the “activity change, negative = inhibition” value was 3.66% (inactive).

Regarding `COc1ccccc1-c1noc(CSc2nnc(-c3ccccc3)n2-c2ccc(C)c(C)c2)n1`, the “activity change, negative = inhibition” value was -10.2% (inactive).

In the case of `COC(=O)c1cc(NC(=O)c2cnc(SC)nc2-c2ccccc2)cc(C(=O)OC)c1`, the “activity change, negative = inhibition” value is -1.13% (inactive). For `COc1ccc(C(F)(F)F)cc1NC(=O)c1sc2nc(-c3cccs3)ccc2c1N`, the Potency was 18.5 µM (active).

For the compound `CCOc1ccc(C2C(C(=O)Nc3ccc(Cl)cc3)=C(C)Nc3nc(C(F)(F)F)nn32)cc1` (stereo not drawn), the Potency was 5.85 µM (active).

Regarding `CC(C)c1ccc(NC(=O)c2ccc(Cn3nc(N4CCN(c5ccccc5)CC4)ccc3=O)o2)cc1`, the “activity change, negative = inhibition” value was -11.3% (inactive). Regarding `COc1cccc(NC(=O)CN2C(=O)c3ccccc3Sc3ncccc32)c1`, the “activity change, negative = inhibition” value was -4.27% (inactive). With `COc1ccc(SCc2cc(=O)c3ccc(C)c(C)c3[nH]2)cc1`, the “activity change, negative = inhibition” value was 0.722% (inactive). Still for that read-out and setting: for `CCOc1ccc(NC(=O)c2ncoc2-c2ccco2)cc1` the value was 0% (inactive); for `CCOC(=O)c1ccc(NC(=O)c2nc(SCc3ccc(F)cc3)ncc2Cl)cc1`, -6.5% (inactive).

`CCOc1ccccc1C(=O)NCC(c1ccc(N(C)C)cc1)N1CCCC1` (stereo not drawn): the “activity change, negative = inhibition” value was 0% (inactive).

Turning to `CCOc1ccc(CNCc2c(C(=O)O)c(C)n(Cc3cccc(OC)c3)c2C)cc1OC`, the “activity change, negative = inhibition” value is 0.48% (inactive).

`CCc1ccc(CNC(=O)c2cc3c(=O)n(CC)c4ccccc4c3s2)cc1`: the “activity change, negative = inhibition” value is -7.38% (inactive). For the compound `CCSc1ncc(Cl)c(C(=O)Nc2cc(C)ccc2C)n1`, the “activity change, negative = inhibition” value is 5.83% (inactive). Take `COc1ccc(CNC(=O)CSCc2nc(-c3ccccc3F)oc2C)cc1`: the “activity change, negative = inhibition” value is -10.3% (inactive). On to `Cc1ccc(S(=O)(=O)N(CC(=O)Nc2ccc(Cl)cc2Cl)c2ccccc2C)cc1`, for which the “activity change, negative = inhibition” value is 13% (inactive).

`CCOc1ccc(N2CC(C)Cn3c2nc2c3c(=O)n(Cc3c(F)cccc3Cl)c(=O)n2C)cc1` (stereo not drawn): the “activity change, negative = inhibition” value is -8.65% (inactive). Same read-out and setting: for `CCCCSc1ncnc2c1sc1nc(N3CCOCC3)c3c(c12)CCCC3` the value was 6.37% (inactive).

As to `CCOc1ccc(N(CC)C(=O)c2cc3c(=O)oc4ccccc4c3s2)cc1`, the “activity change, negative = inhibition” value was 3.16% (inactive). With `COc1cccc(CNC(=O)CSc2c3c(nc4cc(Cl)ccc24)CCCC3)c1`, the “activity change, negative = inhibition” value was 3.18% (inactive). Regarding `Cc1ccc(Cn2c(=O)n(-c3ccc(C)cc3)c(=O)c3c2c2cc(C)ccc2n3C)cc1`, the “activity change, negative = inhibition” value is -1.48% (inactive). As to `Cc1ccc(-c2nc(SCc3ccc(Br)cc3)n3[nH]c(=O)cc3n2)cc1`, the “activity change, negative = inhibition” value was -2.33% (inactive). For `Cc1ccc(CNC(=O)CSc2c3c(nc4cc(Cl)ccc24)CCCC3)cc1`, the “activity change, negative = inhibition” value was -6.2% (inactive). On to `O=C1OC(C(=O)Nc2cccc(Br)c2)Cc2ccccc21` (stereo not drawn), for which the “activity change, negative = inhibition” value is -3.38% (inactive). The same measure, in the same setting: for `Cn1c(=O)c(C(=O)O)nn(-c2ccccc2)c1=O` the value was 11.1% (inactive); for `O=C1CSC2(C(=O)N(Cc3ccccc3)c3ccccc32)N1c1cccc(F)c1` (stereo not drawn), 0% (inactive); for `CCOc1ccc(CCNC(=O)Cn2nc(CC)n3c(cc4sc(CC)cc43)c2=O)cc1OCC`, -8.12% (inactive). Regarding `O=c1cc(-c2ccccc2)n2c(SCc3ccccc3)nnc2[nH]1`, the “activity change, negative = inhibition” value was 0.0486% (inactive). Turning to `CN(C)S(=O)(=O)c1ccc(C(=O)N(Cc2cccnc2)c2nc3c(F)cc(F)cc3s2)cc1`, the “activity change, negative = inhibition” value was -8.48% (inactive). Still for that read-out and setting: for `CCOc1ccccc1NC(=O)C1=C(C)Nc2ncnn2C1c1ccc(NC(C)=O)cc1` (stereo not drawn) the value was -2.65% (inactive); for `COc1cccc(C(=O)Nc2nnc(S(=O)(=O)N3CCOCC3)s2)c1`, 0% (inactive).

As for `CCOc1cc(C(=O)NCCc2csc3nc(-c4ccc(C)cc4)nn23)cc(OCC)c1OCC`, the “activity change, negative = inhibition” value is -0.174% (inactive). Regarding `O=C(NCCCO)C(=O)Nc1c2c(nn1-c1ccccc1)CSC2`, the “activity change, negative = inhibition” value was -1.8% (inactive).

Take `O=C(CCSCc1ccccc1F)N1CCN(c2ccc(Cl)cc2)CC1`: the “activity change, negative = inhibition” value was 6.13% (inactive). With `CCOCCCNC(=O)c1cn(CC)c2ccc(S(=O)(=O)N3CCc4ccccc4C3)cc2c1=O`, the “activity change, negative = inhibition” value is 0.725% (inactive). The same measure, in the same setting: for `O=C(CCOc1ccccc1)N(Cc1cccnc1)c1nc2ccc(Cl)cc2s1` the value was -0.351% (inactive).

For the compound `COc1ccccc1NC(=O)c1cc(S(=O)(=O)NCCc2ccccc2)ccc1F`, the “activity change, negative = inhibition” value was -4.31% (inactive). In the case of `CCNS(=O)(=O)c1cc(-c2nnc(Nc3cccc(C(F)(F)F)c3)c3ccccc23)ccc1C`, the Potency is 18.5 µM (active). Turning to `CCOC(=O)c1cc(-c2ccccc2)n(-c2cccc(C(=O)Nc3cc(OC)cc(OC)c3)c2)c1C`, the “activity change, negative = inhibition” value is -1.51% (inactive). For `COc1cccc(CNC(=O)C2CCN(S(=O)(=O)c3ccc4c(ccn4C)c3)CC2)c1`, the “activity change, negative = inhibition” value is 0.037% (inactive).
